Our source for the growth values is PubChem BioAssay (NCI).

The structures appear in SMILES notation. Compounds without any hit were thinned out: in the full panel of roughly 83,000, 20% have a hit.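 For each line, cells grew in 96-well plates with the test compound present at a single concentration for 48 hours.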 Values without a mark were called inactive. The source made the active and inactive calls. The calls were made as follows: active = growth percent below 10; inactive = the rest.

Among the test systems are SK-MEL-2 melanoma; EKVX NSCLC; SN12C renal; UO-31 renal; TK-10 renal; ACHN renal; CAKI-1 renal; A498 renal; SR leukemia; RPMI-8226 leukemia; OVCAR-8 ovarian; OVCAR-4 ovarian; SK-OV-3 ovarian; IGROV1 ovarian; OVCAR-3 ovarian; HS 578T breast; NCI/ADR-RES ovarian; MOLT-4 leukemia; OVCAR-5 ovarian.
What all share (experiment): NCI-60 one-dose screen, 48 h (100 = growth as untreated, 0 = no growth, -100 = all killed)
Common to all, as to conditions: 10 µM unless noted

Take `N#Cc1c(-c2cccc(Cl)c2)cc(-c2cccc(F)c2)[nH]c1=O`: the growth with SK-MEL-2 melanoma was 102%; in the test on EKVX NSCLC, 95.1%; in the test with SN12C renal it was 91.1%; with UO-31 renal, 80.7%; in the test with TK-10 renal, 94%; with ACHN renal, 90.3%. Also, the growth in the test with CAKI-1 renal is 89.6%; in the test with A498 renal, 59.4%; in the test with SR leukemia, 104%; in the test with RPMI-8226 leukemia, 65.4%; in the test on OVCAR-8 ovarian, 93.5%; with OVCAR-4 ovarian, 83.7%. Further, the growth with SK-OV-3 ovarian was 102%; in the test on IGROV1 ovarian it was 94.4%; with OVCAR-3 ovarian it was 92.7%; in the test on HS 578T breast, 81.9%; with NCI/ADR-RES ovarian, 98%.
Regarding `CC(=O)c1ccc(NCC(=O)Nc2ccccn2)cc1`, the growth was 105% in the test with SK-MEL-2 melanoma; 101% in the test with EKVX NSCLC; 106% in the test on SN12C renal; 86.4% in the test on UO-31 renal; 146% with TK-10 renal; 103% with ACHN renal. Further, the growth in the test on CAKI-1 renal was 87.9%; with A498 renal, 104%; in the test on MOLT-4 leukemia it was 100%; in the test on RPMI-8226 leukemia, 113%; with OVCAR-5 ovarian, 109%; in the test on OVCAR-4 ovarian it was 98.9%. In addition, the growth in the test with SK-OV-3 ovarian is 97%; with IGROV1 ovarian it was 94.8%; in the test with OVCAR-3 ovarian, 117%; in the test on HS 578T breast, 106%; in the test with NCI/ADR-RES ovarian it was 105%.
For `COC(=O)c1c2c(c[n+]([O-])c1C)C(=O)C=CC2=O`, the growth in the test on SK-MEL-2 melanoma was 58.5%; in the test on EKVX NSCLC it was 101%; with SN12C renal, 59.7%; in the test on UO-31 renal, 46.5%; in the test with TK-10 renal it was 101%; in the test with ACHN renal, 14.2%. The growth with CAKI-1 renal was 62.1%; with A498 renal, 106%; in the test with MOLT-4 leukemia, -17.4% (active); in the test on RPMI-8226 leukemia it was 57.6%; in the test on OVCAR-8 ovarian, 35.3%; in the test with OVCAR-4 ovarian, -13.2% (active). For the same compound, the growth in the test with SK-OV-3 ovarian was 97%; with IGROV1 ovarian, 2.42% (active); with OVCAR-3 ovarian, -66.3% (active); with HS 578T breast, 86.3%; in the test with NCI/ADR-RES ovarian, 97.1%.
With `Cc1c(O)cc(-c2cnc(N/N=C\c3ccc(Cl)cc3)s2)c(O)c1C`, the growth was 101% in the test on SK-MEL-2 melanoma; 64.3% with EKVX NSCLC; 87.5% in the test on SN12C renal; 75.5% in the test with UO-31 renal; 120% in the test with TK-10 renal; 100% in the test with ACHN renal. Also, the growth in the test on CAKI-1 renal was 92%; with A498 renal, 103%; in the test on SR leukemia, 58.3%; in the test with OVCAR-8 ovarian, 60.7%; in the test on OVCAR-5 ovarian it was 102%; in the test on OVCAR-4 ovarian, 61.7%. The growth in the test with SK-OV-3 ovarian is 104%; in the test on IGROV1 ovarian, 83.5%; in the test with OVCAR-3 ovarian it was 90.3%; in the test with HS 578T breast, 77.6%; with NCI/ADR-RES ovarian, 80.5%.
As to `CCOC(CN=Cc1cc(C)c2[nH]c3ccccc3c2c1C)OCC`, the growth in the test on SK-MEL-2 melanoma was 91.4%; in the test with EKVX NSCLC it was 105%; in the test on SN12C renal, 99.1%; in the test with UO-31 renal it was 94.3%; in the test on TK-10 renal it was 83.3%; with ACHN renal, 106%. Moreover, the growth in the test with CAKI-1 renal is 105%; in the test on A498 renal, 37.5%; in the test on MOLT-4 leukemia it was 81.2%; in the test with RPMI-8226 leukemia it was 88.7%; in the test with OVCAR-8 ovarian, 94.7%; in the test with OVCAR-5 ovarian, 83.4%. Further, the growth was 97.8% in the test with OVCAR-4 ovarian; 111% with SK-OV-3 ovarian; 102% with IGROV1 ovarian; 123% in the test with HS 578T breast; 101% in the test with NCI/ADR-RES ovarian.
As to `CC/C=C\C/C=C\C[C@H](O)C/C=C1/C(=O)C=C[C@@H]1C/C=C\CCCC(=O)O`, the growth is 23.2% in the test with SK-MEL-2 melanoma; 95.3% in the test on EKVX NSCLC; 16.9% in the test with SN12C renal; 57% in the test on UO-31 renal; 79% in the test on TK-10 renal; 60.2% with ACHN renal. Also, the growth in the test with CAKI-1 renal was 37.8%; in the test with A498 renal, 96.6%; in the test with MOLT-4 leukemia it was 7.61% (active); in the test on RPMI-8226 leukemia, 3.88% (active); with OVCAR-8 ovarian it was -4.92% (active); with OVCAR-5 ovarian, 65.3%. For the same compound, the growth in the test with OVCAR-4 ovarian is 47.4%; in the test with SK-OV-3 ovarian, 109%; with IGROV1 ovarian, 63.1%; with OVCAR-3 ovarian, 7.83% (active); in the test with HS 578T breast, 42.6%; in the test on NCI/ADR-RES ovarian it was 31.3%.
Take `CN(C)c1ccc(/C=C/C(=O)c2cccc(Nc3nc(Nc4ccccc4)nc(Nc4ccccc4)n3)c2)cc1`: the growth is 62.1% with SK-MEL-2 melanoma; 77.8% in the test with EKVX NSCLC; 91.6% in the test on SN12C renal; 73.5% in the test on UO-31 renal; 90.9% in the test on TK-10 renal; 90.6% in the test on ACHN renal. The growth is 91.6% with CAKI-1 renal; 76.8% in the test on A498 renal; 80.6% with MOLT-4 leukemia; 53.4% in the test with RPMI-8226 leukemia; 81.2% in the test with OVCAR-8 ovarian; 93.9% in the test on OVCAR-5 ovarian. Moreover, the growth was 30.7% with OVCAR-4 ovarian; 93.2% in the test on SK-OV-3 ovarian; 69% in the test on IGROV1 ovarian; 102% with OVCAR-3 ovarian; 78.9% with HS 578T breast; 76.4% with NCI/ADR-RES ovarian.
Turning to `COc1ccc(C(=O)/C=C/c2c(C(F)(F)F)nc3sccn23)cc1OC`, the growth in the test on SK-MEL-2 melanoma was 80.4%; in the test on EKVX NSCLC it was 37.1%; with SN12C renal, 29%; in the test on UO-31 renal, 61.1%; in the test on TK-10 renal it was 58.1%; in the test with ACHN renal, 26.5%. The growth is 2.75% (active) in the test on CAKI-1 renal; 94.7% in the test with A498 renal; -16.6% (active) in the test on MOLT-4 leukemia; 18.6% in the test with OVCAR-8 ovarian; 44.6% with OVCAR-5 ovarian; 25.5% in the test on OVCAR-4 ovarian. Besides, the growth with SK-OV-3 ovarian is 9.87% (active); with IGROV1 ovarian it was 81.9%; in the test with OVCAR-3 ovarian, -33.9% (active); in the test on HS 578T breast it was -5.99% (active); with NCI/ADR-RES ovarian, 4.94% (active).
Consider `O=C(COc1ccc(/C=C2\Oc3ccccc3C2=O)cc1)c1ccc(Cl)cc1`, for which the growth was 82.7% in the test with SK-MEL-2 melanoma; 98.8% with EKVX NSCLC; 103% in the test with SN12C renal; 110% with UO-31 renal; 120% in the test with TK-10 renal; 104% with ACHN renal. Also, the growth in the test with CAKI-1 renal is 81.8%; with A498 renal, 112%; with MOLT-4 leukemia, 87.9%; in the test on RPMI-8226 leukemia it was 111%; with OVCAR-8 ovarian it was 105%; with OVCAR-5 ovarian, 97.4%. For the same compound, the growth in the test with SK-OV-3 ovarian is 105%; in the test with OVCAR-3 ovarian it was 96.6%; with HS 578T breast, 112%; in the test with NCI/ADR-RES ovarian, 110%.
